In ChEMBL document CHEMBL2218924, “A broad activity screen in support of a chemogenomic map for kinase signalling research and drug discovery” (Biochem J, 2013):

Key:
[1] = target: Protein kinase C alpha type (Homo sapiens) (UniProt P17252); conditions: at 1 µM
[2] = target: Protein kinase C alpha type (Homo sapiens) (UniProt P17252); conditions: at 10 µM
[3] = target: Protein kinase C beta type (Homo sapiens) (UniProt P05771); conditions: at 1 µM
[4] = target: Protein kinase C beta type (Homo sapiens) (UniProt P05771); conditions: at 10 µM
[5] = target: Protein kinase C beta type (Homo sapiens) (UniProt P05771); conditions: at 1 µM; remark: listed apart in the source
[6] = target: Protein kinase C beta type (Homo sapiens) (UniProt P05771); conditions: at 10 µM; remark: listed apart in the source
[7] = target: Protein kinase C gamma type (Homo sapiens) (UniProt P05129); conditions: at 1 µM
[8] = target: Protein kinase C gamma type (Homo sapiens) (UniProt P05129); conditions: at 10 µM
[9] = target: Protein kinase C delta type (Homo sapiens) (UniProt Q05655); conditions: at 1 µM
Chain of Protein kinase C delta type (Homo sapiens) (Q05655 whole entry, looked up): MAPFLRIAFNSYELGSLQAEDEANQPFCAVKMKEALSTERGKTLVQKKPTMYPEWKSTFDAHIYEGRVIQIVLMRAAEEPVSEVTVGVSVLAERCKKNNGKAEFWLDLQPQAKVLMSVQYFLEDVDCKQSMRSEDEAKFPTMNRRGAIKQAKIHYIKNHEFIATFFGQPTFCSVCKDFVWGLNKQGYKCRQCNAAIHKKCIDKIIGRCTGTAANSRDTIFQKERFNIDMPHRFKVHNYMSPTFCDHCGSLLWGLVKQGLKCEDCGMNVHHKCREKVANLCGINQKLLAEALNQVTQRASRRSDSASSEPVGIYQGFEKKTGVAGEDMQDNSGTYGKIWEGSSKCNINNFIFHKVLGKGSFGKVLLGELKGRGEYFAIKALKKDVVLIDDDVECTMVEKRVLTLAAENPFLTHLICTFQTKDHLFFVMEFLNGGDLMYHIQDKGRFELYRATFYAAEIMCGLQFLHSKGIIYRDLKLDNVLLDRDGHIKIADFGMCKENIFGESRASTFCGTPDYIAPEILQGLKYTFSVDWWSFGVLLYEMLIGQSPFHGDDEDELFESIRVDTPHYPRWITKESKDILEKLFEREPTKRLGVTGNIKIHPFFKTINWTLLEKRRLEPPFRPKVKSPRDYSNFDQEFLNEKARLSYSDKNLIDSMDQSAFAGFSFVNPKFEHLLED

[10] = target: Protein kinase C delta type (Homo sapiens) (UniProt Q05655); conditions: at 10 µM
[11] = target: T1, Protein kinase C epsilon type (Homo sapiens) (UniProt Q02156); conditions: at 1 µM
T1 sequence (whole entry): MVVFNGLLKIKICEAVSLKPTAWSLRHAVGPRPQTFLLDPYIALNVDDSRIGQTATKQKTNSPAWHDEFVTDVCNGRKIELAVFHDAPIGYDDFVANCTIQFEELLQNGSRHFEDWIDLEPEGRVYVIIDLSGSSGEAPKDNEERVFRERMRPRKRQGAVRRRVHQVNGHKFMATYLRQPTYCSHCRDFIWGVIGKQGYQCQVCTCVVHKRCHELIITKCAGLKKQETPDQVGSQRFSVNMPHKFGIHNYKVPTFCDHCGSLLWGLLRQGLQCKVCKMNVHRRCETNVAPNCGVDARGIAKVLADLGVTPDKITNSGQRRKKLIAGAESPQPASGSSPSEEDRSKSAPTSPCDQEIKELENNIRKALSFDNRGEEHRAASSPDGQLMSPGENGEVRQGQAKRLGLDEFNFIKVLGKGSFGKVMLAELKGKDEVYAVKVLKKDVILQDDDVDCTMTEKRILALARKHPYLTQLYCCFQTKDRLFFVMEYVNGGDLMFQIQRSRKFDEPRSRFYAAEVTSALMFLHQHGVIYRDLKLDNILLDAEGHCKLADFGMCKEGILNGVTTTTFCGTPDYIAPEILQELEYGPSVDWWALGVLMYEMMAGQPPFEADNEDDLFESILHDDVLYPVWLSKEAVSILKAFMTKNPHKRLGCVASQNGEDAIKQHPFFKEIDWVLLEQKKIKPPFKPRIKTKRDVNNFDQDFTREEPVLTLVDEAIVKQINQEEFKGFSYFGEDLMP

[12] = target: T1, Protein kinase C epsilon type (Homo sapiens); conditions: at 10 µM

Chain of Protein kinase C beta type (Homo sapiens) (P05771 2-671 limits assumed): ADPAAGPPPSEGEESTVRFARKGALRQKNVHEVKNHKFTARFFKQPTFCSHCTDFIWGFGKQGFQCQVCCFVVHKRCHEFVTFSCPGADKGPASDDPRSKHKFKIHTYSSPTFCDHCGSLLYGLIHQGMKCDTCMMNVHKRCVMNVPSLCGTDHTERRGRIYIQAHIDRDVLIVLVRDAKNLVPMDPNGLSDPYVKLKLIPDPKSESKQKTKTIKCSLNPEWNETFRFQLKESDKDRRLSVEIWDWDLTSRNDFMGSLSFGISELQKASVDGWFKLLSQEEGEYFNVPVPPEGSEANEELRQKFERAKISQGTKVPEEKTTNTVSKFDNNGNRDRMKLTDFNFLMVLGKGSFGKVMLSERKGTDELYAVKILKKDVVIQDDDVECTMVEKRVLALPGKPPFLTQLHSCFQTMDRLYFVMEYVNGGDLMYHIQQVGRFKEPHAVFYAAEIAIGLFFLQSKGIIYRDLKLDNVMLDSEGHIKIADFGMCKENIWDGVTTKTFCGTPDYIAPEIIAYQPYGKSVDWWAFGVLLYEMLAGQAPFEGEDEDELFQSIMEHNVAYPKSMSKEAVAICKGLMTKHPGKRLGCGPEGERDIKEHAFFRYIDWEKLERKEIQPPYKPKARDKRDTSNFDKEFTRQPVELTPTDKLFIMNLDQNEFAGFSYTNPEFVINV

Row | SMILES | residual activity [1] [%] | residual activity [2] [%] | residual activity [3] [%] | residual activity [4] [%] | residual activity [5] [%] | residual activity [6] [%] | residual activity [7] [%] | residual activity [8] [%] | residual activity [9] [%] | residual activity [10] [%] | residual activity [11] [%] | residual activity [12] [%]
1 | COc1ccc(S(=O)(=O)N(CCO)c2ccccc2CN(C)C/C=C/c2ccc(Cl)cc2)cc1 | 107 | 94 | 106 | 102 | 115 | 96 | 99 | 104 | 108 | 106 | 106 | 93
2 | CC(C)n1cnc2c(NCc3ccccc3)nc(NCCCO)nc21 | 99 | 102 | 106 | 105 | 105 | 104 | 92 | 104 | 94 | 98 | 91 | 103
3 | Cn1nc2c3c(cccc31)C(=O)c1ccccc1-2 | 101 | 97 | 107 | 104 | 109 | 103 | 90 | 101 | 104 | 108 | 106 | 98
4 | O=C(O)c1ccc2c3c1cccc3c(=O)n1c3ccccc3nc21 | 99 | 98 | 125 | 113 | 115 | 100 | 94 | 74 | 100 | 107 | 112 | 109
5 | COc1cc2ncnc(Nc3ccc(O)c(Br)c3)c2cc1OC | 107 | 109 | 97 | 83 | 94 | 97 | 102 | 100 | 100 | 81 | 89 | 83
6 | Nc1ccc2ncnc(NCCc3ccc(Oc4ccccc4)cc3)c2c1 | 103 | 103 | 137 | 113 | 118 | 104 | 87 | 111 | 106 | 111 | 119 | 126
7 | CO[C@@H]1[C@H](N(C)C(=O)c2ccccc2)C[C@H]2O[C@]1(C)n1c3ccccc3c3c4c(c5c6ccccc6n2c5c31)C(=O)NC4 | 36 | 14 | 66 | 14 | 61 | 45 | 15 | 6 | 21 | 9 | 42 | 14
8 | CC(C)n1cnc2/c(=N/c3cccc(Cl)c3)nc(NCCO)[nH]c21 | 101 | 63 | 104 | 89 | 101 | 100 | 99 | 70 | 96 | 82 | 75 | 92
9 | Cn1cnc2cc3c(Nc4cccc(Br)c4)ncnc3cc21 | 101 | 98 | 109 | 85 | 100 | 95 | 103 | 99 | 97 | 100 | 86 | 95
10 | CN(C)c1ccc(/C=C2\C(=O)Nc3ccccc32)cc1 | 103 | 101 | 114 | 112 | 94 | 98 | 113 | 102 | 88 | 101 | 120 | 121
11 | O=Nc1c(-c2c(O)[nH]c3ccccc23)[nH]c2ccccc12 | 93 | 86 | 93 | 94 | 95 | 102 | 92 | 73 | 85 | 80 | 106 | 91
12 | Oc1n[nH]c2nnc(-c3c(-c4ccccc4)nn4ccccc34)cc12 | 102 | 92 | 94 | 98 | 103 | 97 | 96 | 103 | 99 | 95 | 97 | 98
13 | c1ccc2c(-c3ccncc3)c[nH]c2c1 | 98 | 80 | 105 | 64 | 98 | 65 | 106 | 86 | 63 | 23 | 73 | 55
14 | COc1cc2ncnc(N3CCN(C(=O)Nc4ccc(Oc5ccccc5)cc4)CC3)c2cc1OC | 99 | 103 | 106 | 97 | 101 | 102 | 103 | 107 | 101 | 110 | 96 | 90
15 | CC#CC(=O)Nc1cc2c(Nc3ccc(F)c(Cl)c3)ncnc2cn1 | 103 | 96 | 113 | 103 | 101 | 101 | 109 | 105 | 94 | 102 | 90 | 94
